Exocytosis inh – lytic granule exocytosis inhibition | AID 651702 | TALL-104 LAMP-1 surface exposure, flow cytometry; cells stimulated with thapsigargin and PMA | inhibition, % at 10 µM | 360,000 compounds, 0.66% hits;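 active = inhibition above about 55%, limit read from the data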
Rev-erbA mod – modulators of human Rev-erb alpha DNA binding. P20393. Rev-erbα–FITC-DNA binding, fluorescence polarization, 90 min. activity, % at 10 µM. 370,000 compounds, 0.79% hits. AID 1259318;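 active = activity above about 14%, limit read from the data; passing the limit was not always enough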;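 note: 0% = DMSO wells with 35 nM protein and 100% = DMSO wells with 750 nM protein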
Target sequence (P20393 whole entry, looked up): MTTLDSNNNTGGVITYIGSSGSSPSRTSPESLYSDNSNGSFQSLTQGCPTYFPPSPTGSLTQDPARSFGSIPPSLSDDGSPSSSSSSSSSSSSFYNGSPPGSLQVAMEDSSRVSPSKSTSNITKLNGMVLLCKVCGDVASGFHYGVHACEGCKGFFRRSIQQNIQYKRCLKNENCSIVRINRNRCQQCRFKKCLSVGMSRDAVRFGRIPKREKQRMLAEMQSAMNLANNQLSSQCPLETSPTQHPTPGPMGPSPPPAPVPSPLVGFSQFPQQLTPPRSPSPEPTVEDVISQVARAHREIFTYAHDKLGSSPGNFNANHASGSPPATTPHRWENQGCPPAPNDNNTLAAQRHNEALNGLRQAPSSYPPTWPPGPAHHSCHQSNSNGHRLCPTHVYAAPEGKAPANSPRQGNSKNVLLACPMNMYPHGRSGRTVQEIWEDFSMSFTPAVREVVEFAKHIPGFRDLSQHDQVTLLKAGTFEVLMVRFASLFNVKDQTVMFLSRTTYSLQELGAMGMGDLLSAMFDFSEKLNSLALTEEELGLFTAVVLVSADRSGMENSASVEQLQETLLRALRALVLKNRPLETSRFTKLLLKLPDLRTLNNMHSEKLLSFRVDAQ
VLA-4 inh – inhibition in a human VLA-4 binding assay; 330,000 compounds, 0.2% hits; inhibition, % (about 7 µM as worked out from the volumes in the protocol); VLA-4 expressing cells, ligand binding flow cytometry; P13612; in the data active = inhibition above about 50%
ABCB6 inh MLPCN – human ABCB6 transporter inhibition | K562-ABCB6 porphyrin accumulation, flow cytometry, 1 h; active compounds read low | fluorescence ratio to DMSO, % at 10 µM | 360,000 compounds, 0.19% hits;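 active = fluorescence ratio to DMSO below 75%, the collection mean minus 3 SD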;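 note: signal is porphyrin accumulated inside mitochondria; 100% equals median channel fluorescence of DMSO control wells; lower ratio means ABCB6 inhibition with less porphyrin fluorescence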
PG9 Ab binder – PG9 antibody binding by small molecule; inhibition, % at 6.7 µM; TR-FRET gp120-PG9 antibody binding; AID 624416; 360,000 compounds, 0.43% hits; in the data active = inhibition above about 8.5%
PG9 bind confirm – confirmation of small molecules binding HIV-1 gp120 antibody PG9. shares compounds with PG9 Ab binder. TR-FRET PG9 antibody binding, biochemical. inhibition, % at 6.7 µM. 1,500 compounds, 90% hits. AID 651571; in the data active = inhibition above about 9%
PGV04 Ab binding – binds control antibody PGV04 in PG9 binder counter-screen; TR-FRET PGV04 antibody-gp120 binding, biochemical; 1,500 compounds, 95% hits; shares compounds with PG9 Ab binder; inhibition, % at 6.7 µM; AID 651604; in the data active = inhibition above about 9.5%
PG9 binder DR – PG9 antibody binding, dose response | shares compounds with PG9 Ab binder | TR-FRET PG9 antibody-gp120 binding inhibition | IC50, µM | 95 tested, under 10 active; in the data active = IC50 below about 10 µM
PGV04 DR counter – binds control antibody PGV04 in PG9 counter-screen. IC50, µM. 95 compounds, 20% hits. TR-FRET binding to control antibody PGV04. shares compounds with PG9 Ab binder
PG126 binding DR – binds control antibody PG126 in PG9 counter-screen | shares compounds with PG9 Ab binder | TR-FRET binding to antibody PG126, counterscreen | IC50, µM | 95 compounds, 20% hits | AID 651939
Starred values were filed as active, the others as inactive; . = no result given. An excerpt weighted towards active compounds, which were near 2% of everything screened. Cut-off read from the data, not from the text of the source, unless noted: active = IC50 below about 9 µM; inactive = the rest.

SMILES | Exocytosis inh | Rev-erbA mod | VLA-4 inh | ABCB6 inh MLPCN | PG9 Ab binder | PG9 bind confirm | PGV04 Ab binding | others
CN(C)c1ccc(NC(=O)NC2CCCCN(Cc3cccc(Cl)c3)C2=O)cc1 (stereo not drawn) | . | -2 | . | . | . | . | .
CN(C)c1ccc(-c2cccc(C3CC=CC4C3C(=O)N(Cc3ccccc3)C4c3ccc4ccccc4c3)c2)cc1 (stereo not drawn) | 6 | 9 | 3 | 96 | 26* | 36* | 48*
CCCCOc1ncnc2c1[nH]c1ccc(OC)cc12 | . | -3 | -12 | . | 0 | . | .
COc1ccc(C(=O)CSc2nc(N)nc(SC)c2C#N)cc1 | 0 | 8 | 2 | 97 | 21* | 23* | 28*
C=CCOc1ccc(C2C(C(=O)c3ccc(C)o3)=C(O)C(=O)N2Cc2cccnc2)cc1 (stereo not drawn) | -9 | -4 | 1 | 95 | 11* | 27* | 31*
O=C(OCC#CCSc1nnc(-c2cccc3ccccc23)o1)c1ccc(OC(F)(F)F)cc1 | . | 4 | . | . | . | . | .
O=C(O)C1C(c2ccccc2)C(C(=O)OCc2ccco2)C1c1ccccc1 (stereo not drawn) | 0 | 3 | 13 | 76 | 1 | . | .
OC[C@H]1CC[C@@H]2O[C@H](CCc3ccc(-c4ccc(F)cc4)cc3)[C@H](n3cc(C4CC4)nn3)C[C@@H]2O1 | . | 1 | . | . | . | . | .
CN(C(=O)c1cccc(NC(=O)Cc2ccc(NC(=O)C3CCCN(C(=O)c4ccccc4)C3)cc2)c1)C1CC1 (stereo not drawn) | . | 0 | . | . | 0 | . | .
Cc1ccc(Cn2nnc3c2-c2cc(F)ccc2S(=O)(=O)N(C(C)(C)C)C3)cc1 | . | 4 | . | . | . | . | .
CCOc1ccc(C(=O)Nc2ccc(NC(=O)c3ccco3)c(Cl)c2)cc1Br | 0 | 11 | -6 | 100 | 36* | 32* | 44*
Nc1ccn([C@@H]2O[C@H](C(=O)Nc3ccc(Oc4ccccc4)nc3)[C@@H](O)[C@H]2O)c(=O)n1 | 1 | 2 | . | 100 | 1 | . | .
Cc1ccc(S(=O)(=O)Nc2nc3ccccc3nc2Nc2cccc(S(=O)(=O)N3CCCC3)c2)cc1 | 7 | 1 | -37 | 165 | 9.8* | 12* | 14*
O=C(c1ccc(Cl)cc1)N1CCN(c2ccccn2)CC1 | . | 2 | . | . | . | . | .
CCN(CC)C(=O)CNc1nnnn1-c1ccccc1 | . | -3 | . | . | . | . | .
O=C(CSc1nc2ccccc2n1Cc1ccccc1)NN=C/C=C/c1ccccc1 | . | 1 | . | . | . | . | .
O=C1C(=O)N(CCCn2ccnc2)C(c2ccc(Cl)cc2)/C1=C(\O)c1ccc2c(c1)OCCO2 (stereo not drawn) | 7 | 1 | 0 | 100 | 27* | 16* | 21*
Cc1csc2c(=O)sc(NC(=O)c3cccs3)nc12 | -1 | 13 | 1 | 95 | 64* | 66* | 88*
Cc1cccc(NC(=O)CNC(=O)CCc2nc3sc4c(c3c(=O)[nH]2)CCCC4)c1C | -3 | -16 | 18 | 98 | 22* | 21* | 40*
CCOc1ccc(CN(C(=O)c2oc3ccccc3c2C)C2CCS(=O)(=O)C2)cc1 (stereo not drawn) | -3 | -4 | 10 | 102 | 1 | . | .
Cc1ccc2cc(CN(c3ccccc3C)S(=O)(=O)c3ccccc3)c(=O)[nH]c2c1 | -1 | -1 | 1 | 100 | 14* | 26* | 45*
CCCNC(=O)Cc1c(OC)ccc2cc(Br)ccc12 | -6 | 8 | 14 | 103 | 11* | 24* | 31*
N#C/C(=C/c1ccc(N2CCCCCC2)o1)c1ccc(F)cc1 | 23 | . | -56 | 118 | . | . | .
O=C(Nc1nc2c(F)cc(F)cc2s1)C1CCN(C(=O)c2ccc(F)cc2)CC1 | -6 | 6 | -1 | 100 | 9.1* | 9.7* | 17*
O=C(CSc1nnc(-c2ccccc2)n1-c1ccc(Cl)cc1)c1ccccc1Br | . | -5 | . | . | . | . | .
SMILES | Exocytosis inh | Rev-erbA mod | VLA-4 inh | ABCB6 inh MLPCN | PG9 Ab binder | PG9 bind confirm | PGV04 Ab binding | others
CCOc1ccc2cc(C(=O)NCc3ccccc3)c(=N)oc2c1 | 1 | -9 | 31 | 93 | 40* | 15* | 7 | PG9 binder DR=>67;PGV04 DR counter=>67;PG126 binding DR=>67
Cc1c(Cl)cnc(NC(=O)COC(=O)c2ccc3c(c2)OCO3)c1Cl | -2 | -1 | -9 | 99 | 28* | 16* | 30*
CN1CCN(NC(=O)c2cc(-c3ccc(Br)s3)nc3ccccc23)CC1 | 41 | -1 | 10 | 161 | 19* | 39* | 68*
COc1ccc2c(Cl)c(-c3nnc(SCC(N)=O)n3C)sc2c1 | -1 | 2 | 32 | 98 | 1 | . | .
C/C=C/c1ccc(OCCOc2cc(C=O)ccc2OC)c(OC)c1 | 2 | 1 | 3 | 102 | 0 | . | .
Cc1ccc(NC(=O)CSc2nc3ccccc3c(=O)n2CCCC(=O)NCCCN2CCOCC2)cc1C | 42 | 1 | -3 | 88 | 1 | . | .
COc1ccccc1NS(=O)(=O)c1cccc(NC(=O)c2[nH]c(C)c(C(C)=O)c2C)c1 | 0 | 1 | 1 | 100 | 12* | 21* | 19* | PG9 binder DR=>67;PGV04 DR counter=>67;PG126 binding DR=>67
CCOc1ccc(/C(O)=C2/C(=O)C(=O)N(c3ccccn3)C2c2ccc(Cl)cc2)c(C)c1 (stereo not drawn) | 2 | 2 | 0 | 96 | 11* | 13* | 19*
CCOc1ccc(C(=O)OCC(=O)NCCNC(=O)COC(=O)c2ccc(OCC)cc2)cc1 | 0 | -1 | -4 | 99 | 9.1* | 14* | 17*
O=S(=O)(Nc1cccnc1)c1ccc(Br)c2ccccc12 | -4 | 5 | 4 | 101 | 15* | 24* | 30*
COC(=O)[C@]12C[C@H](CC(=O)NCCCCc3ccccc3)C(=O)N(Cc3ccco3)C1=C[C@H](COCc1ccccc1)O[C@@H]2C | . | 4 | . | . | . | . | .
COc1ccc(N(CC(=O)Nc2ccc(OC)c(OC)c2)S(=O)(=O)c2ccccc2)cc1Cl | 32 | 4 | 17 | 98 | -1 | . | .
Cc1cc(OC(C)C(=O)NCc2ccccn2)c2c(C)cc(=O)oc2c1 (stereo not drawn) | 1 | 2 | 3 | 104 | 0 | . | .
Cc1nc2cc(C(=O)N3CCN(C(=O)C(C)(C)C)CC3)ccc2n1C1CCCC1 | . | -5 | . | . | . | . | .
CCS(=O)(=O)Nc1ccc(-c2ccc(NS(=O)(=O)CC)c(OC)c2)cc1OC | 1 | -1 | -3 | 93 | 17* | 14* | 16*
NC(=O)c1ccc(NC(=O)CNC(=O)c2sc3ccccc3c2Cl)cc1 | -1 | 8 | 21 | 101 | 18* | 22* | 28*
CSc1nsc(SCC(=O)Nc2nc3ccc(C)cc3s2)n1 | 2 | -5 | 30 | 99 | 10* | 14* | 18*
CS(=O)(=O)N[C@@H]1C[C@@H]2O[C@@H](CO)CC[C@@H]2O[C@@H]1CCc1ccc(/C=C/c2ccccc2)cc1 | . | 4 | . | . | . | . | .

From PubChem
